# PubChem BioAssay (NCI)
# Where “and” joins values, the source holds several entries; their conditions need not be identical. Equal values may be shown once. Compounds without any hit were thinned out: in the full panel of roughly 83,000, 20% have a hit.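 Plates (96-well) were seeded with cells, treated with compound at one concentration, and incubated for 48 hours before percent growth was determined.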 Calls of active or inactive are those of the source. How the source made its calls: active means growth percent below 10; inactive means the rest.
# How the values were obtained:
# Test in all cases: NCI-60 one-dose screen, 48 h (100 = growth as untreated, 0 = no growth, -100 = all killed)
# Conditions in all cases: 10 µM unless noted
# NCI-H23 lung = system: NCI-H23 lung
# NCI-H226 lung = system: NCI-H226 lung
# NCI-H322M lung = system: NCI-H322M lung
# NCI-H460 lung = system: NCI-H460 lung
# HOP-92 NSCLC = system: HOP-92 NSCLC
# NCI-H522 lung = system: NCI-H522 lung
# A549/ATCC NSCLC = system: A549/ATCC NSCLC
# 786-0 renal = system: 786-0 renal
# COLO 205 colon = system: COLO 205 colon
# HOP-62 NSCLC = system: HOP-62 NSCLC
SMILES,growth (NCI-H23 lung),growth (NCI-H226 lung),growth (NCI-H322M lung),growth (NCI-H460 lung),growth (HOP-92 NSCLC),growth (NCI-H522 lung),growth (A549/ATCC NSCLC),growth (786-0 renal),growth (COLO 205 colon),growth (HOP-62 NSCLC)
Cc1ccc(-c2noc(CC(=O)c3ccc([N+](=O)[O-])cc3)n2)cc1,95.9% (inactive),92.9% (inactive),105% (inactive),103% (inactive),101% (inactive),95.2% (inactive),94.6% (inactive),99.6% (inactive),109% (inactive),–
CCOC(=O)Nc1nc2ccccc2[nH]1,102% (inactive) and 56.7% (inactive),104% (inactive) and 71.9% (inactive),107% (inactive) and 72.2% (inactive),106% (inactive) and 22.4% (inactive),104% (inactive) and 62.5% (inactive),95.6% (inactive) and 46.8% (inactive),102% (inactive) and 55.4% (inactive),98.5% (inactive) and 39% (inactive),119% (inactive) and 37.7% (inactive),106% (inactive) and 53.4% (inactive)
Nc1nc(SC/C=C/CCl)c2[nH]cnc2n1,102% (inactive) and 98.1% (inactive),95.8% (inactive) and 131% (inactive),112% (inactive) and 115% (inactive),105% (inactive),–,95.1% (inactive) and 86.7% (inactive),95.4% (inactive) and 103% (inactive),102% (inactive) and 99.1% (inactive),104% (inactive) and 116% (inactive),106% (inactive) and 99.8% (inactive)
Nc1ccc2[nH]c(-c3ccccc3)cc(=O)c2c1,98.3% (inactive),101% (inactive),97.5% (inactive),97.4% (inactive),–,71.3% (inactive),102% (inactive),96.6% (inactive),–,96.8% (inactive)
CNc1ccc2nc3ccc(=[N+](C)C)cc-3sc2c1,1.76% (active) and -7.91% (active),63% (inactive) and 51.4% (inactive),30.7% (inactive) and 28.1% (inactive),9.72% (active) and 11.9% (inactive),36.4% (inactive) and -4.83% (active),-19.9% (active) and 8.62% (active),3.27% (active) and 5.26% (active),37.7% (inactive) and 20.6% (inactive),-22.3% (active) and -30.4% (active),–
CC(O)Cn1cnc2c1c(=O)n(C)c(=O)n2C (centres undefined),96.7% (inactive),102% (inactive),96.6% (inactive),118% (inactive),–,–,99.6% (inactive),102% (inactive),–,102% (inactive)
Nc1ccccc1SC1CC(=O)N(c2cccc3ccccc23)C1=O (centres undefined),101% (inactive),83.6% (inactive),97% (inactive),99.3% (inactive),–,–,–,101% (inactive),105% (inactive),90.5% (inactive)
ClC/C=C/CSc1ncnc2nc[nH]c12,101% (inactive) and 102% (inactive),98.9% (inactive) and 123% (inactive),110% (inactive),105% (inactive) and 106% (inactive),104% (inactive),102% (inactive) and 77.3% (inactive),101% (inactive) and 104% (inactive),106% (inactive) and 102% (inactive),109% (inactive) and 116% (inactive),91.9% (inactive) and 108% (inactive)
NC(=O)c1ccccc1OCC(O)CO (centres undefined),110% (inactive),95.8% (inactive),110% (inactive),103% (inactive),117% (inactive),98.4% (inactive),98.1% (inactive),103% (inactive),114% (inactive),–
CN1CCN(Cc2occc(=O)c2O)CCN(C)CCN(Cc2occc(=O)c2O)CC1,94.6% (inactive) and 49.4% (inactive),94.7% (inactive) and 70.5% (inactive),105% (inactive) and 74.9% (inactive),105% (inactive) and 6.42% (active),83.8% (inactive) and 68.4% (inactive),104% (inactive) and 45.8% (inactive),93.2% (inactive) and 12.3% (inactive),93.3% (inactive) and 50% (inactive),102% (inactive) and 29.7% (inactive),–
CCOC(=O)C(CNc1ccccc1)C(=O)OCC,100% (inactive),95.2% (inactive),105% (inactive),103% (inactive),85.6% (inactive),–,–,100% (inactive),106% (inactive),90.1% (inactive)
N#C/C(=C/c1c(O)ccc2ccccc12)C(N)=O,87.1% (inactive),89% (inactive),107% (inactive),103% (inactive),–,76.4% (inactive),107% (inactive),83.6% (inactive),105% (inactive),81.1% (inactive)
Cc1ncsc1CCO,96% (inactive) and 94.8% (inactive),95.8% (inactive) and 103% (inactive),126% (inactive) and 89.4% (inactive),118% (inactive) and 106% (inactive),91.2% (inactive) and 97.8% (inactive),94.5% (inactive) and 85.9% (inactive),96.2% (inactive) and 92.5% (inactive),105% (inactive) and 96.9% (inactive),118% (inactive) and 116% (inactive),103% (inactive) and 106% (inactive)
NCCSC(C[N+](=O)[O-])c1ccccc1Cl (centres undefined),95.6% (inactive),99.1% (inactive),91.7% (inactive),98.2% (inactive),102% (inactive),66.6% (inactive),-26.9% (active),101% (inactive),99.2% (inactive),–
Cc1c(Cl)cccc1NCN1C(=O)c2ccccc2C1=O,102% (inactive),98.7% (inactive),99.8% (inactive),108% (inactive),–,81.1% (inactive),99.1% (inactive),103% (inactive),105% (inactive),101% (inactive)
Fc1ccccc1Nc1n[nH]c(=S)s1,108% (inactive),107% (inactive),128% (inactive),109% (inactive),100% (inactive),108% (inactive),101% (inactive),101% (inactive),108% (inactive),108% (inactive)
CCN(CC)CCC(CNc1ccnc2cc(Cl)ccc12)c1ccc(OC)cc1 (centres undefined),72.4% (inactive) and 66.1% (inactive),97.2% (inactive) and 95.5% (inactive),60.4% (inactive) and 64.8% (inactive),70.1% (inactive) and 62.9% (inactive),47.3% (inactive) and 59.4% (inactive),25.8% (inactive) and 20.3% (inactive),78.9% (inactive) and 88.3% (inactive),62.1% (inactive) and 73.7% (inactive),33.3% (inactive) and -41.5% (active),–
COc1ccc(CCN(C)CCCC(C#N)(c2ccc(OC)c(OC)c2)C(C)C)cc1OC (centres undefined),86.9% (inactive) and 106% (inactive) and 86.1% (inactive),113% (inactive) and 102% (inactive) and 101% (inactive),96.4% (inactive) and 91.3% (inactive),95.5% (inactive) and 111% (inactive) and 102% (inactive),81.2% (inactive),98.8% (inactive) and 91.6% (inactive),87.5% (inactive) and 104% (inactive) and 101% (inactive),93.7% (inactive) and 88.8% (inactive) and 107% (inactive),100% (inactive) and 109% (inactive) and 101% (inactive),90.8% (inactive) and 86.4% (inactive)
N#CC(C#N)=C/C=C/c1cccc([N+](=O)[O-])c1,19.4% (inactive) and -19.3% (active),21.8% (inactive) and -24.7% (active),59.9% (inactive) and 26.4% (inactive),-7.92% (active) and -72.3% (active),23.3% (inactive),-55.5% (active) and -70.5% (active),34.1% (inactive) and 10.2% (inactive),26.2% (inactive) and -22.1% (active),1.24% (active) and -26.8% (active),–
COc1ccc(-c2ncnc3c2ncn3C/C=C/CCl)cc1,63.6% (inactive) and 80.5% (inactive),89.4% (inactive) and 81.5% (inactive),100% (inactive) and 105% (inactive),67.5% (inactive) and 97.1% (inactive),37.9% (inactive) and 62.9% (inactive),48.5% (inactive) and 55.5% (inactive),81.2% (inactive) and 75% (inactive),70.2% (inactive) and 80% (inactive),87.5% (inactive) and 94.1% (inactive),–
